Here are results for 24 molecules from PubChem BioAssay (NCATS).

A short description of experiment [1]: P-glycoprotein substrates identified in KB-3-1 adenocarcinoma cell line, qHTS therapeutic library screen (AID 1346986). Also: nearly all actives have a fitted effect of over 60% in size.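 Also: potency is read from the fitted curve at half-maximal effect; potency is for cytotoxicity meaning loss of cell viability.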 The procedure, abridged: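 Using luminescence to quantify ATP, parental and P-gp-overexpressing KB cells were compared after 72 h compound titration. KB-8-5-11 was also run with the P-gp inhibitor tariquidar.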
In general terms: In qHTS, concentration-response curves come from the screen itself.

Experiment [2] is described as follows: P-glycoprotein substrates identified in KB-8-5-11 adenocarcinoma cell line, qHTS therapeutic library screen (AID 1346987). Also: nearly all actives have a fitted effect of over 65% in size. Also: potency is read from the fitted curve at half-maximal effect. The procedure, abridged:
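Human cervical adenocarcinoma KB-8-5-11 cells, selected in colchicine to over-express P-gp and assayed without it, were exposed for 72 h to titrated compounds. An ATP-based luminescent viability signal gave AC50.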

Experiment [3] can be described thus: Primary qHTS for inhibitors of nuclear receptor binding SET domain protein 2 (NSD2) in an isogenic RCH-ACV NSD2 p.E1099K mutant (9B) (AID 1645876). Also: nearly all actives have a fitted effect of over 70% in size. Also: potency is read from the fitted curve at half-maximal effect.
Experiment [4] is described as follows: Primary qHTS for inhibitors of nuclear receptor binding SET domain protein 2 (NSD2) in an RCH-ACV wild type WT cells (2C) (AID 1645877). Also: nearly all actives have a fitted effect of over 70% in size. Also: potency is read from the fitted curve at half-maximal effect.
Experiment [5] has as its target Glutathione peroxidase 1 (Homo sapiens) (UniProt P07203). Description: Primary qHTS Assay for Inhibitors of Recombinant Selenoprotein Glutathione Peroxidase 1 (GPX1) (AID 1845191). Also: nearly all actives have a fitted effect of over 65% in size. Also: potency is read from the fitted curve at half-maximal effect. The procedure, abridged:
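GPX1 10 nM, GR 100 nM, GSH 1 mM, NADPH 0.5 mM, CHP 0.5 mM (final). 30-min cpd preincubation, RT. Ex340/Em450 read t=0, t=15 min.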

Experiment [6] can be described thus: Drug repurposing screens with cells derived from glioblastoma tumor samples (AID 1345199). Also: potency is read from the fitted curve at half-maximal effect. As to activity, negative = cell killing: % is scaled to controls: 0 for no effect and ±100 for the full control effect. As to all read-outs here: nearly all actives have a fitted effect of over 40% in size. The note with it: GBM patient neurospheres viability, ATP luminescence, 48 h; for Potency: tumour line A. The method, boiled down: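 Primary testing used CD133+ neurospheres from four GBM patients, seven concentrations, 48 h exposure and ATP-based viability; confirmation added three slower-growing patient lines.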

A short description of experiment [7]: qHTS to identify inhibitors of the type 1 interferon - major histocompatibility complex class I in skeletal muscle: primary screen against the NCATS Mechanism Interrogation Plate v5.0 (MIPE) Libary (AID 1347411). Also: nearly all actives have a fitted effect of over 65% in size. Also: potency is read from the fitted curve at half-maximal effect. The method, boiled down:
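IFN-beta-driven (4 ng/ml) HLA-B-HiBit expression in CRISPR-tagged C25cl48 myoblasts; compounds 11-pt, 1:3, max 46 uM, 24 hr exposure; lytic NanoLuc complementation luminescence.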

For experiment [8], the target named is Phospholipid hydroperoxide glutathione peroxidase GPX4 (Homo sapiens) (UniProt P36969). Description: Primary qHTS Assay for Inhibitors of Recombinant Selenoprotein Glutathione Peroxidase 4 (GPX4) (AID 1845192). Also: nearly all actives have a fitted effect of over 65% in size. The note with it: outcome: dose series up to 50 µM unless noted. The method, boiled down:
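qHTS, GR-coupled: GPX4 200 nM + cpd 30 min RT → GSH 1 mM, NADPH 0.5 mM, GR 100 nM → CHP 0.5 mM start; fluor 340/450 at t0 and t15 min; no-enzyme wells as control.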

A short description of experiment [9]: qHTS drug screen for cell cycle checkpoint inhibitors in PARPi-resistant BRCA-mutant ovarian cancer cell lines. (AID 1963452; calls by dose curve). The note with it: PEO1/OlaR viability, CellTiter-Glo luminescence, 96 h, stronger effect = lower value. The method, boiled down: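 PEO1, PEO4 and PEO1/OlaR ovarian cancer cells, 600 per well, exposed 96 h at 37C to a dilution series. Viability read by CellTiter-Glo luminescence, normalized to DMSO and empty wells; activity summarized as Z-AUC.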

The target in experiment [10] is Calcium and integrin-binding protein 1 (Homo sapiens) (UniProt Q99828). Description: Primary qHTS for Identification of Calcium Integrin Binding Protein 1 (CIB1) Competitor (AID 1508620).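 Also: GST tagged CIB1 binding a fluorescein labelled alphaIIb integrin peptide tracer; top concentration of the series differs between compounds; % is scaled to controls: 0 for no effect and ±100 for the full control effect.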 The method, boiled down: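 Fluorescence polarization competition: CIB1-GST (1 uM final) preincubated with compound 15 min at room temperature, then FITC-labeled alphaIIb peptide (100 nM final) added for another 15 min. Polarization read at Ex 480/Em 540.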
Sequence of Calcium and integrin-binding protein 1 (Homo sapiens) (Q99828 whole entry, looked up): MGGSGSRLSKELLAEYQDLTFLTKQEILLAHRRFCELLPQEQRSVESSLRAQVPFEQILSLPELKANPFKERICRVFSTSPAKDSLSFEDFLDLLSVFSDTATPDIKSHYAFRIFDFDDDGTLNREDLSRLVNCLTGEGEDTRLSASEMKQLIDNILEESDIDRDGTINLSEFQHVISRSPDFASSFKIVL

Where [11] appears, read: at 45.9 µM (top of the series), tumour line B.
[12] abbreviates: at 45.9 µM (top of the series), tumour line D.
Setting [13] is: at 46.1 µM (top of the series), tumour line C.
The mark [14] stands for this setting: measured here: PEO1 parental Z-AUC.

Structures are written as SMILES. Inconclusive results are not listed. The source made the active and inactive calls. Unless noted, calls follow the shape of the dose curve; as a rule, active = well fitted curve in the direction sought with a large enough effect; inconclusive = small, poorly fitted or top-dose-only effect, or another doubt; inactive = no such curve, though single readings can be large; an effect the other way counts as inactive or inconclusive.

Sequence of Glutathione peroxidase 1 (Homo sapiens) (P07203 whole entry, looked up): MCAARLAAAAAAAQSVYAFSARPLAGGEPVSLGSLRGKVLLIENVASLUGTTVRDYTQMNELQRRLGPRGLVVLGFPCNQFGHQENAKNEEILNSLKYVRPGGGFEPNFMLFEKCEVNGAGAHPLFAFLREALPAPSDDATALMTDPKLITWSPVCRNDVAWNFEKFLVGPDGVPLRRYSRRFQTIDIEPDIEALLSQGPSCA
Sequence of Phospholipid hydroperoxide glutathione peroxidase GPX4 (Homo sapiens) (P36969 whole entry, looked up): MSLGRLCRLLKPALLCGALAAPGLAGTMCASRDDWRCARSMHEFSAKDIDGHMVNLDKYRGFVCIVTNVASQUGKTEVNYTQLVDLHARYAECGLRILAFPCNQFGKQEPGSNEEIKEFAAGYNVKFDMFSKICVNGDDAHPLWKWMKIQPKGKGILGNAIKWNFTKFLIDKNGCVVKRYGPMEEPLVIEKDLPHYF

In the case of `COc1ccc(C(=O)Nc2sc3c(c2C(N)=O)CCCC3)cc1OC`, the Potency entry in experiment [1], in experiment [2], in experiment [3], in experiment [4] and in experiment [5] was “inactive” throughout.
Take `COc1cc([C@@H]2c3cc4c(cc3C(O[C@@H]3O[C@@H]5CO[C@@H](C)O[C@H]5[C@H](O)[C@H]3O)C3COC(=O)[C@@H]32)OCO4)cc(OC)c1OP(=O)(O)O` (stereo partly drawn): the Potency in experiment [2] is 18.4 µM (active); in [6], 15.8 µM (active). Further, the activity, negative = cell killing in experiment [6] (setting [11]) is -18.7% (inactive); in experiment [6] (setting [12]), -17% (inactive); in experiment [6] (setting [13]), -13.7% (inactive).
For the molecule `N#C/C(=C(\N)Sc1ccc(N)cc1)c1ccccc1C(F)(F)F`, the Potency result in [1] and in experiment [2] was “inactive” in each case.
On to `C=CC(=O)Nc1cccc(C)c1Nc1ncc2cc(-c3c(Cl)c(OC)cc(OC)c3Cl)ccc2n1`, for which the Potency in experiment [1] is 14.6 µM (active); in experiment [2] it was 9.2 µM (active); in experiment [7], 11.7 µM (active); in experiment [3], 3.66 µM (active); in experiment [4] it was 4.11 µM (active). The Potency result in experiment [5] and in [8] was “inactive” in each case. Besides, the Z-AUC was -0.505 (inactive) in [9], -0.983 in [9] (setting [14]) and -1.33 in [9] (measured here: PEO4 Z-AUC).
With `COc1cc(/C=C(\C#N)C(N)=O)cc(CSc2nc3ccccc3s2)c1O`, the Potency result in experiment [1], in experiment [2], in experiment [3], in experiment [4] and in [5] was “inactive” throughout.
As for `C[N+]1(C)CCN(CC(O)(c2ccccc2)C2CCCCC2)CC1` (stereo not drawn), the Potency entry in experiment [5] is “inactive”. Further, the activity, negative = cell killing in experiment [6] (setting [11]) is 4.18% (inactive); in experiment [6] (setting [12]) it was -11.4% (inactive); in experiment [6] (setting [13]), 3.68% (inactive).
Consider `COC(=O)[C@]12CCC(C)(C)C[C@@H]1[C@@H]1C(=O)C=C3[C@]4(C)C=C(C#N)C(=O)C(C)(C)[C@@H]4CC[C@@]3(C)[C@]1(C)CC2`, for which the Potency in experiment [1] and in experiment [2] was 1.46 µM (active) in each case.
On to `O=c1[nH]ccc2c(S(=O)(=O)N3CCCNCC3)cccc12`, for which the Potency result in experiment [1], in experiment [2], in experiment [3], in [4] and in experiment [5] was “inactive” each time.
As for `C#C[C@]1(OC(C)=O)CC[C@H]2[C@@H]3CCC4=CC(=O)CC[C@@H]4[C@H]3CC[C@@]21C`, the values for the Potency in experiment [2] and in [6] were 3.66 µM (active) and 35.5 µM (active), respectively. The Potency entry in experiment [5] and in experiment [8] was “inactive” throughout. Moreover, the activity, negative = cell killing in [6] (setting [11]) is -16% (inactive); in [6] (setting [13]) it was -23.2% (inactive).
With `Nc1ncnc2c1c(I)cn2C1OC(CO)C(O)C1O` (stereo not drawn), the Potency in experiment [1] is 3.26 µM (active); in experiment [2] it was 2.31 µM (active); in experiment [3] it was 1.84 µM (active); in [4] it was 1.03 µM (active). Besides, in [5], the Potency entry was “inactive”.
For `CN(CC(=O)N1CCOCC1)Cc1c(Cl)cccc1NC(=O)c1ccccc1`, the Potency result in [5] and in [8] was “inactive” in each case. In addition, the activity, negative = cell killing in experiment [6] (setting [11]) is -3.67% (inactive); in [6] (setting [12]), -22.4% (inactive); in experiment [6] (setting [13]), -9.11% (inactive). Also, the Potency in experiment [6] was 35.5 µM (active).
Take `Cc1nc2c(O)cccc2c(=O)[nH]1`: the Potency result in experiment [1], in [2], in experiment [3] and in experiment [4] was “inactive” each time.
As to `Cc1ccc([N+](=O)[O-])cc1S(=O)(=O)N(C)/N=C\c1cnc2ccc(Br)cn12`, the Potency is 0.164 µM (active) in experiment [1], 0.231 µM (active) in experiment [2], 0.058 µM (active) in [3] and 0.0517 µM (active) in [4].
With `O=C1CCCC2=C1C1(CCCC1)N=C(Nc1nc3ccccc3o1)N2`, the Potency result in experiment [1], in [2], in experiment [3], in experiment [4] and in experiment [5] was “inactive” in each case. Besides, the outcome in experiment [10] was inactive.
As to `O=C(Nc1ccc(S(=O)(=O)Nc2nccs2)cc1)c1cc(-c2ccccc2)nc2ccccc12`, the Potency result in experiment [1], in experiment [2] and in experiment [5] was “inactive” in each case. Moreover, the outcome in experiment [10] was inactive.
On to `Clc1ccc2ncc(-c3cccc(NC4CCNCC4)n3)n2c1`, for which the Potency in experiment [1] is 3.66 µM (active); in [2] it was 16.4 µM (active); in experiment [3], 0.366 µM (active); in experiment [4] it was 0.259 µM (active). Besides, the outcome in [10] was inactive. Also, the Potency result in experiment [5] is “inactive”.
Consider `CC(C)n1nc(-c2ccc(NC(=O)Nc3cccc(C(F)(F)F)c3)cc2)c2c(N)ncnc21`, for which the Potency in experiment [1] was 1.03 µM (active); in experiment [2], 4.11 µM (active); in experiment [3], 0.366 µM (active); in [4] it was 0.259 µM (active). In experiment [5], the Potency result is “inactive”.
Turning to `CC(C)n1cc(-c2ccc(Oc3ccccc3)cc2)c2c(N)ncnc21`, the Potency in [1] is 14.6 µM (active); in experiment [2], 9.2 µM (active); in experiment [3], 1.64 µM (active); in experiment [4] it was 2.06 µM (active). Moreover, the result in experiment [10] was inactive. Further, the Potency result in experiment [5] was “inactive”.
For the molecule `COc1ccc2nc3ccc(OC)cc3c(SCCCN)c2c1`, the Potency result in experiment [1], in experiment [2], in experiment [3] and in [4] was “inactive” throughout.
For the molecule `COc1cc(OC)c2ccc(=O)oc2c1`, the Potency result in [1], in experiment [2], in [3] and in experiment [4] was “inactive” throughout. In experiment [5], the Potency was 25.5 µM (active).
As to `CCc1c(C(=O)NNC(=O)[C@@H](O)c2cc(F)cc(F)c2)ccc(O)c1C`, the Potency entry in [1], in experiment [2], in [7], in [3], in experiment [4] and in [5] was “inactive” throughout. In addition, the Potency result in experiment [8] is “inactive”. Besides, the Z-AUC in experiment [9] was 1.17 (inactive); in experiment [9] (setting [14]) it was 0.688; in [9] (measured here: PEO4 Z-AUC) it was 1.04.
As for `O=C1CCc2cc(S(=O)(=O)Nc3ccc(F)c(Cl)c3)c(F)cc2N1`, the Potency result in experiment [1], in [2], in [3], in experiment [4] and in [5] was “inactive” in each case. Further, the result in [10] was inactive.
For the molecule `Cc1cc(Nc2nc(NC(C)c3ccc(F)cc3)c(C#N)cc2F)n[nH]1` (stereo not drawn), the Potency in [1] was 0.164 µM (active); in experiment [2], 0.731 µM (active); in [3], 0.92 µM (active); in experiment [4] it was 0.731 µM (active).
Turning to `O=C1CCCC2=C1C(c1ccncc1Br)N=C(Nc1nc3ccccc3o1)N2` (stereo not drawn), the Potency result in [1], in experiment [2] and in experiment [5] was “inactive” throughout. Further, in [10], the outcome was inactive.
